# Dicer processing: inhibitors of Dicer pre-microRNA processing, primary screen, biochemical, cat-ELCCA, chemiluminescence; cat-ELCCA pre-miR-21 Dicer processing; stronger effect = higher value; z-score at 25 µM; actives 6% (n = 47,000); AID 1347074, 2019; in the data active = z-score above about 3, passing the limit was not always enough;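 also: plate controls were vehicle for no effect and no enzyme for full effect; higher signal means more uncleaved substrate so more Dicer inhibition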
# Target sequence (Q9UPY3 whole entry, looked up): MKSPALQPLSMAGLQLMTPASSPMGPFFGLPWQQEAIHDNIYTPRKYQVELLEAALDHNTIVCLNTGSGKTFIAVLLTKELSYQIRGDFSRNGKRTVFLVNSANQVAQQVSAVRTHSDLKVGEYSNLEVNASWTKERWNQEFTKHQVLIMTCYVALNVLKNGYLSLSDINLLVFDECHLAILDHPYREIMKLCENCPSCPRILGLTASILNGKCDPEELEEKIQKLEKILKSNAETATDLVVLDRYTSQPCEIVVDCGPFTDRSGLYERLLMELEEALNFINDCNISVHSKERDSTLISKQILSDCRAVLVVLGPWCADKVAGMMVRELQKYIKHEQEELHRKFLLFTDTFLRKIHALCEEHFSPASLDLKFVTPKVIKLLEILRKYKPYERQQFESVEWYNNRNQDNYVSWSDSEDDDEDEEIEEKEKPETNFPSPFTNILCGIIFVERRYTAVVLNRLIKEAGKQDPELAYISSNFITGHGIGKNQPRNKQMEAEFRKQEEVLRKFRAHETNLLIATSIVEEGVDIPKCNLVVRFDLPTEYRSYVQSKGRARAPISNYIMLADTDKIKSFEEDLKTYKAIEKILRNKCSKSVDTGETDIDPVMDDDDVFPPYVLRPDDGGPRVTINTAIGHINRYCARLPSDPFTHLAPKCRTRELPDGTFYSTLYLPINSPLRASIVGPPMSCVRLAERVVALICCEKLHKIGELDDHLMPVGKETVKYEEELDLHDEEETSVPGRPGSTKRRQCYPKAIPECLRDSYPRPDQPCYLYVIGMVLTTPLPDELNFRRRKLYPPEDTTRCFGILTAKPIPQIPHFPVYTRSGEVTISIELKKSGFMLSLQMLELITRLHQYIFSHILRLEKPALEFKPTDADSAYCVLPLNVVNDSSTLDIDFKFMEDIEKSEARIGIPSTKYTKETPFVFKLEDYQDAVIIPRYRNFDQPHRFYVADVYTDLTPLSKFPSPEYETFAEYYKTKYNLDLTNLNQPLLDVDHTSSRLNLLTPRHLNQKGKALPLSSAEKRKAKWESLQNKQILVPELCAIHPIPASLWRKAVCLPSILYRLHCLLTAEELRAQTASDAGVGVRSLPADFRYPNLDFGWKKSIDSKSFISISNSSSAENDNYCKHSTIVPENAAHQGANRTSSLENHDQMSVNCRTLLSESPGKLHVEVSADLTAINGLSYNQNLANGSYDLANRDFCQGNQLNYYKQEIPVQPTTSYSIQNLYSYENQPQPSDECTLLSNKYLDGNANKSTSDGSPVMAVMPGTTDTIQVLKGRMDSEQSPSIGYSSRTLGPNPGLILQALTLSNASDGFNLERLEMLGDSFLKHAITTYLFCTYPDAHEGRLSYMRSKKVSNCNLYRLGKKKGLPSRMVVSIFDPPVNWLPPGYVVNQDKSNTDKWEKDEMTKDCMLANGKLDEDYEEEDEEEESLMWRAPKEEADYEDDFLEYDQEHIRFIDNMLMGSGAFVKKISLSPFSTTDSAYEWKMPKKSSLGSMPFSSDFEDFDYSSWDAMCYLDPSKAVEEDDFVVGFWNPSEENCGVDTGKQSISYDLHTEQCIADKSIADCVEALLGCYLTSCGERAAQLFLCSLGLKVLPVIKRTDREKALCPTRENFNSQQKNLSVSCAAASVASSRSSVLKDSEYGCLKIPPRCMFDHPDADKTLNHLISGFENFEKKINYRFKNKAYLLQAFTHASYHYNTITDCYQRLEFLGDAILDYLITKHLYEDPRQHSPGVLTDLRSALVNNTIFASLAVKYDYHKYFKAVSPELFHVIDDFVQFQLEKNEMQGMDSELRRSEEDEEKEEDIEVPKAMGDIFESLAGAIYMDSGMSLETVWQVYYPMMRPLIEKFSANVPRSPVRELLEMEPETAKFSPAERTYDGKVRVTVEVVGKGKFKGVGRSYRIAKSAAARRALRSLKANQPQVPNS
# * = called active by the depositor. Many of the other results were omitted from the sample, so hits are more common in it than they were.
SMILES,Dicer processing
Cc1cc(=O)n2c(n1)NC(Nc1ccc(F)cc1)=NC2c1cccs1 (centres undefined),0.03
CC(C)(C)OC(=O)N[C@@H](Cc1ccccc1)C(=O)NNC(=S)Nc1ccc(F)c(Cl)c1,0.38
OCC1(CO)CSC(Nc2ccc(F)c(Cl)c2)=N1,-0.58
CCOc1cccc(C(Nc2ccccn2)c2ccc3ccc(C)nc3c2O)c1 (centres undefined),-0.34
Cn1cnc([N+](=O)[O-])c1Sc1ccc(C(F)(F)F)cn1,0.11
Cn1c(=O)c2c(nc(NCCO)n2Cc2ccccc2)n(C)c1=O,2.27
CC(=O)N1N=C(c2ccc(Br)cc2)OC1c1ccc(F)cc1 (centres undefined),3.17*
COC(=O)c1cc(/C=C(\C#N)C(=O)O)c(OC)cc1OC,-2.13
Cc1sc2c(c1C)C(=O)/C(=C\Nc1ccccn1)S(=O)(=O)N2C,0.25
O=C(O)c1ccc2nc(-c3ccccc3)sc2c1,3.75*
CSC1=C(C#N)C(=O)NC(c2ccccc2O)S1 (centres undefined),-0.17
CCc1ccc(C(=O)/C=C/Sc2nc(C)cc(C)n2)cc1,-0.9
COCCCN1C(=O)C(=O)/C(=C(/O)c2ccc(C)cc2)C1c1ccc(N(C)C)cc1 (centres undefined),3.18*
O=C(Nc1ccncc1)C1c2ccccc2Oc2ccccc21,-1.06
CC1CN(CCO)Cc2ccc(Cl)cc21 (centres undefined),3.25*
Nc1nc(-c2cccc3ccccc23)cs1,0.36
CCOc1cccc2c1N(C(C)=O)C(C)(C)C(=S)C2=C1SC(C(=O)OC)=C(C(=O)OC)S1,0.96
O=C(O)c1ccccc1NS(=O)(=O)c1ccc2c3c(cccc13)C(=O)S2,-0.85
CNc1ccc(Br)cc1C(O)c1ccccc1 (centres undefined),3.39*
CCC(=O)Oc1ccc2nc(-c3ccc(C)c(C)c3)oc(=O)c2c1,-2.67
O=C(CSc1ncn[nH]1)Nc1ncccn1,0.99
O=C1OC(c2cccnc2Oc2ccc(Cl)cc2)=N/C1=C\c1ccc(Cl)cc1,-0.82
O=C(Nc1ccc(Cl)cc1)NN1CC(=O)N(c2ccccc2F)CC1=O,4.93*
O=c1oc(-c2ccccc2)nc2c(Br)cc(Br)cc12,-0.43
COC(=O)C1=C(C)NC2=C(C(=O)CC(c3ccccc3)C2)C1c1ccccc1Cl (centres undefined),2.14
SMILES,Dicer processing
CCOC(=O)N1CCc2c(sc(NC(=O)CN(CC)CC)c2C#N)C1,0.95
CCOC(=O)c1c(C)oc2ccc(OC(=O)c3ccc(OC)c(OC)c3)cc12,1.06
COc1ccc(-c2ccc(-c3noc(-c4cccc(OC)c4)n3)c(OC)n2)cc1,-0.9
COc1ccc(-c2nc3n(n2)C(c2cccc(OC)c2OC)C2=C(CC(C)(C)CC2=O)N3)cc1 (centres undefined),2.32
CCOc1ccc(C2Nc3c(C)cccc3-c3cc(C)nn32)cc1 (centres undefined),1.22
Oc1ccc(F)cc1-c1ccnc2cc(-c3ccc(Cl)cc3)nn12,4.04*
CCCC1CCC(C(=O)Nc2ccc(Br)cn2)CC1 (centres undefined),-1.41
O=C1CC(NCCc2c[nH]c3ccccc23)C(=O)N1c1cccc(Cl)c1 (centres undefined),0.63
N#CCc1ccc(NC(=O)C2=CCCCC2C(=O)O)cc1 (centres undefined),47.3
CCOC(=O)C1=C(C)Nc2nnnn2C1c1cc(OC)ccc1OC (centres undefined),1.64
Cc1cccn2cc(-c3ccc(F)cc3)nc12,0.34
COc1nccnc1NS(=O)(=O)c1ccc(NCc2cc(Br)ccc2O)cc1,6.31*
O=S(=O)(c1ccc(Br)cc1)c1cccc(S(=O)(=O)N2CCCCC2)c1,2.66
CCOC(=O)c1sc2ncnc(N)c2c1C,0.71
O=C(CSc1nnc2ccccn12)Nc1nc(-c2ccc(Cl)cc2)ns1,-2.9
O=C(NCc1cccs1)c1cnn2c1NC(c1ccc(Br)cc1)CC2C(F)(F)F (centres undefined),5.72*
O=c1oc2c(Br)cc(NS(=O)(=O)c3ccc(Cl)cc3)cc2s1,12.8*
CCOC(=O)C(=O)N(CC(C)C)CC(C)C,1.77
Nc1nc(-c2cccnc2)nn1S(=O)(=O)c1ccccc1,0.34
CC(OC(=O)c1cccc(N2C(=O)C3CC=CC(C)C3C2=O)c1)C(=O)c1ccccc1 (centres undefined),0.91
Cc1nc2c(cnn2-c2ccccc2)c(=O)n1/N=C/c1cccs1,2.05
CCOC(=O)CC1=CSC2=NCCN12,-0.07
N=C(N)N1CCc2ccccc2C1,0.1
Cc1ccc(N2C(=O)c3oc4ccccc4c(=O)c3C2c2cccc(Br)c2)nc1 (centres undefined),2.88
CCOC(=O)C1=C(C)NC2=C(C(=O)CC(c3ccccc3)C2)C1c1cccc(Br)c1 (centres undefined),5.36*
Cn1c(=O)c2c(ncn2CC(=O)Nc2ccc3c(c2)OCCO3)n(C)c1=O,0.53
Cc1ccc(SCc2cccc(C(=O)N3CCN(c4ncccc4C(F)(F)F)CC3)c2)cc1,-1.93
CCSC1=C(C#N)C(=O)NC(CO)S1 (centres undefined),1.12
N/C(=N\NS(=O)(=O)c1ccccc1)c1ccccn1,-0.84
COc1ccc(O)c(C2=NN3C(C2)c2cccc(OC)c2OC3c2cccnc2)c1 (centres undefined),0.4

# Bioassay records deposited in PubChem BioAssay by Center for Chemical Genomics, University of Michigan.
